# RORgamma inh: qHTS for inhibitors of ROR gamma transcriptional activity; AID 2551, 2010; Nuclear receptor ROR-gamma (Mus musculus), P51450; Potency, µM (highest dose often 53.6 µM), without a hit: top-dose activity change, negative = inhibition, actives largely listed as inhibitors; Drosophila S2 Gal4-RORgamma UAS-luciferase reporter, 20 h; 310,000 tested, 5.4% active; further: on the % scale 0 is the no-effect control and ±100 the full control effect; nearly all actives have a fitted effect of over 60% in size
# Target sequence (P51450 whole entry, looked up, the tested form may be a part): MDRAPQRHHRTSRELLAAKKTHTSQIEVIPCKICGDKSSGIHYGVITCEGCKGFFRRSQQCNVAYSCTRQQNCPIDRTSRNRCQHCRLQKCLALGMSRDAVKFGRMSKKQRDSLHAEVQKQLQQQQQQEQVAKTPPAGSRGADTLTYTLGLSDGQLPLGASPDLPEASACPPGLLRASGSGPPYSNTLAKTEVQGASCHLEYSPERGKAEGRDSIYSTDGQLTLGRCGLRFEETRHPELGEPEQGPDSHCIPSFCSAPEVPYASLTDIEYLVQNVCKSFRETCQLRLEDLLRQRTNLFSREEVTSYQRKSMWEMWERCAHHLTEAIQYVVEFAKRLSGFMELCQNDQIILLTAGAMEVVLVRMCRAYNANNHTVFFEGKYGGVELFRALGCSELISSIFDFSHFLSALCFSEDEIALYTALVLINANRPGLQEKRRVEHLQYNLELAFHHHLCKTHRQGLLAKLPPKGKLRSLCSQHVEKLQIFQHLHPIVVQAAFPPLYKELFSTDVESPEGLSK
#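 Luciferase reporter read in Schneider cells carrying Gal4-RORγ (mouse) and UAS-Photinus luciferase; cells given compound 1 h before 700 uM copper sulfate induction, then incubated 20 h at ambient temperature.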
# Gal4-VP16 FLuc: VP16 counterscreen qHTS for inhibitors of ROR gamma transcriptional activity. Drosophila S2 Gal4-VP16 UAS-luciferase, luminescence, 20 h. Potency, µM (highest dose often 53.6 µM), for inactives: top-dose activity, negative = inhibition, actives largely listed as inhibitors. AID 2546, 2010. 310,000 tested, 3.5% active;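 further: Gal4-VP16 expression switched on by copper sulfate through the metallothionein promoter; on the % scale 0 is the no-effect control and ±100 the full control effect; nearly all actives have a fitted effect of over 50% in size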
# MCF10A rereplic: A quantitative high throughput screen for small molecules that induce DNA re-replication in MCF 10a normal breast cells; AID 624296, 2012; 350,000 tested, 2.9% active; Potency, µM (series often up to 46.1 µM), for the others: at the top dose activity, positive = re-replication, most hits filed as activators; MCF 10A DNA re-replication, Hoechst nuclear intensity, 48 h; further: % of control where 0% means no effect; nearly all actives have a fitted effect of over 50% in size
# SW480 rerep: A quantitative high throughput screen for small molecules that induce DNA re-replication in SW480 colon adenocarcinoma cells | Potency, µM (titrated, usually from 46.1 µM), for inactives: at the top dose re-replication activation, hits mostly activators | SW480 DNA re-replication, Hoechst DNA content imaging, 48 h | 340,000 tested, 1.8% active; further: % of control where 0% means no effect; nearly all actives have a fitted effect of over 55% in size
#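 Quantitative HTS format with DMSO vehicle controls; 48 hr drug incubation at 37 C, then 40 min Hoechst staining and scanning imager measurement at 405 nm excitation.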
# ELG1 DNA repair: qHTS screen for small molecules that inhibit ELG1-dependent DNA repair in human embryonic kidney (HEK293T) cells expressing luciferase-tagged ELG1 | HEK293T ELG1-luciferase reporter, luminescence, 16 h; DNA damage induced by 5-fluorouridine | Potency, µM (top dose mostly 46.1 µM), for the others: top-dose activity change, negative = inhibition, usual class: inhibitors | 330,000 tested, 2.3% active | AID 504467, 2011; further: on the % scale 0 is the no-effect control and ±100 the full control effect; nearly all actives have a fitted effect of over 55% in size
#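 HEK293T cells expressing luciferase-tagged ELG1 (2,000/well) received 5-Fluorouridine plus compound or DMSO for 16 hr at 37 °C. Luciferase was read by ONE-Glo luminescence after 30 min at room temperature.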
# * marks the source's active call; other numbers are inactive results; ? = inconclusive; . = no result given; [ ] = another dose, or the depositor's remark. This is a sample that favours compounds with a hit; in the whole collection about 10% have one here. The call rests on the fitted dose curve; in most records, active means well fitted curve in the direction sought with a large enough effect; inconclusive means small, poorly fitted or top-dose-only effect, or another doubt; inactive means no such curve, though single readings can be large; an effect the other way counts as inactive or inconclusive. Potency means the concentration at half of the fitted maximal effect.
SMILES,RORgamma inh,Gal4-VP16 FLuc,MCF10A rereplic,SW480 rerep,ELG1 DNA repair
CC(=O)Nc1nnc(-c2c(-c3c(Cl)cccc3Cl)noc2C)o1,10µM*,?,3%,-130%,5%
O=C(Cn1nnc(-c2ccccc2NC(=O)c2ccccc2F)n1)NC1CCCC1,-4%,3%,24%,-14%,19%
Brc1ccc(-c2noc(-c3ccccn3)n2)o1,?,?,-2%,-8%,?
COc1ccc(O)c(C(=O)CC(=O)c2ccc(F)cc2)c1,?,?,0%,19%,?
COc1ccccc1NC(=O)/C(=C/c1cccs1)NC(=O)c1ccco1,-12%,5%,2%,4.6µM*,2%
CCc1nnc(NC(=O)c2ccc(OC)cc2OC)s1,6.3µM*,10µM*,0%,-1%,?
CCOC(=O)N1CCc2c(sc(NC(=O)CN3CCOCC3)c2C#N)C1,-16%,-3%,?,-2%,?
CCN(c1ccccc1)S(=O)(=O)c1ccc(N2CCN(c3ccc(OC)cc3)CC2)nc1,.,.,-5%,-15%,?
COc1ccccc1C=NN=Cc1ccccc1OC,.,.,-3%,0%,.
Cc1cccc2nc(-c3ccccc3)nc(N[C@@H](CO)c3ccccc3)c12,?,-18%,?,29%,9.2µM*
CN(C)C(CNC(=O)CCCN1C(=O)c2cccc3cccc(c23)C1=O)c1ccccc1 (stereo unspecified),-12%,11%,6%,-2%,-9%
Cc1ccc(S(=O)(=O)N2CCN(Cc3ccccc3)CC2)s1,.,.,-1%,?,3%
COc1ccc(S(=O)(=O)N2CCOC2CNC(=O)C(=O)NCCN2CCOCC2)cc1C (stereo unspecified),-16%,-9%,-8%,4%,11%
Cc1ccc(-c2nc(CN(CC3CCC3)CC3CCCO3)c(C)o2)s1 (stereo unspecified),11µM*,17%,11%,1%,-4%
Cc1ccc(S(=O)(=O)N2CCN(S(=O)(=O)N3CCCCC3)CC2)cc1C,?,0%,-31%,-5%,14%
CCOC(=O)N1CCC(NC(=O)c2cc3c(-c4ccccc4F)nn(C)c3s2)CC1,-2%,-2%,?,4%,13µM*
O=C(c1ccc2nsnc2c1)N1CCN(c2ccc([N+](=O)[O-])cc2)CC1,27%,0%,7%,?,16µM*
COc1ccc2[nH]c3c(c2c1)CCN1C(=O)N([C@@H](C)C(=O)NC2CCCCC2C)C(=O)[C@]31C (stereo partly specified),4%,-4%,-9%,6%,-9%
CSc1ccc(NC(=O)Nc2cccn(Cc3ccccc3F)c2=O)cc1,2%,-9%,18%,?,6%
O=C(Oc1c(Cl)cc(Cl)c2cccnc12)c1ccco1,0.28µM*,?,21µM*,?,?
COc1ccc(Oc2c(C=O)c3ccccc3n2C)cc1,15%,-1%,7%,14%,-11%
CCc1ccccc1NC(=O)c1ccccc1Sc1ccc([N+](=O)[O-])cc1Cl,33%,17%,1%,-3%,-17%
O=C(Nc1ccc(-c2csc(Nc3ccccc3)n2)cc1)c1cc([N+](=O)[O-])cc(C(F)(F)F)c1,?,-8%,29%,14%,9.2µM*
COC(=O)[C@H]1[C@H]2C[C@@H]3c4[nH]c5ccccc5c4CCN3C[C@H]2C[C@@H](OC(=O)c2cc(OC)c(OC)c(OC)c2)[C@@H]1OC,7.1µM*,?,-19%,?,.
CC(=O)Nc1ccc(S(=O)(=O)N2CCC(c3nnc(-c4ccc(C)cc4)o3)CC2)cc1,14µM*,?,18%,1%,?
COc1ccc(N/C=C/C(=O)c2ccc(OC)c(OC)c2)cc1,13%,-6%,21µM*,12%,?
COC(=O)c1sc(NC(=O)COc2cccc3ccccc23)nc1C,-9%,-3%,18µM*,-3%,-13%

# Screens as filed in PubChem BioAssay.
